# Values joined by “and” are separate entries in the source; they are usually repeats but may differ in a detail not shown here. Equal values may be shown once. Out of some 5,500 compounds screened, about 2,000 (36%) were called active. Not shown: some 18% with an inconclusive outcome. Some of the results follow. Unmarked numbers belong to inactive results. Cut-off read from the data, not from the text of the source: active = normalized growth mostly below about 0.91 (no sharp cut-off); inconclusive = no clear call, values can overlap the other calls; inactive = mostly above about 0.92.
# Experiment: chemical genetic growth profiling, strain panel (AID 1159580);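 note: tested at 20 µM; growth read once vehicle control cultures reached saturation at 30 °C; 1 = growth at the plate median or of vehicle wells; lower values mean less growth of the strain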
# Conditions: S. cerevisiae deletion strains, growth OD
smiles,measurement,setting,value
O=[N+]([O-])c1cc([As](=O)(O)O)ccc1O,normalized growth,"locus YAL013W, strain DEP1, stronger effect = lower value",0.987
same,normalized growth,"locus YAL021C, strain ccr4, stronger effect = lower value",0.965
same,normalized growth,"locus YAL026C, strain drs2, stronger effect = lower value",0.975
same,normalized growth,"locus YAL030W, strain snc1, stronger effect = lower value",0.971
same,normalized growth,"locus YBL061C, strain skt5, stronger effect = lower value",0.979
same,normalized growth,"locus YBR009C, strain hhf1, stronger effect = lower value",0.975
same,normalized growth,"locus YBR021W, strain FUR4, stronger effect = lower value",1.01
same,normalized growth,"locus YBR023C, strain chs3, stronger effect = lower value",0.986
same,normalized growth,"locus YBR171W, strain sec66, stronger effect = lower value",0.946
same,normalized growth,"locus YBR229C, strain ROT2, stronger effect = lower value",1
same,normalized growth,"locus YBR231C, strain swc5, stronger effect = lower value",0.946
same,normalized growth,"locus YBR279W, strain paf1, stronger effect = lower value",0.963
same,normalized growth,"locus YCL011C, strain gbp2, stronger effect = lower value",0.991
same,normalized growth,"locus YCL016C, strain dcc1, stronger effect = lower value",0.99
same,normalized growth,"locus YCL029C, strain bik1, stronger effect = lower value",0.914
same,normalized growth,"locus YCL069W, strain vba3, stronger effect = lower value",0.967
same,normalized growth,"locus YCR088W, strain abp1, stronger effect = lower value",0.975
same,normalized growth,"locus YDL005C, strain med2, stronger effect = lower value",0.972
same,normalized growth,"locus YDL035C, strain GPR1, stronger effect = lower value",1
same,normalized growth,"locus YDL040C, strain nat1, stronger effect = lower value",0.958
same,normalized growth,"locus YDL074C, strain BRE1, stronger effect = lower value",0.977
same,normalized growth,"locus YDL101C, strain DUN1, stronger effect = lower value",1
same,normalized growth,"locus YDL134C, strain PPH21, stronger effect = lower value",0.989
same,normalized growth,"locus YDL185W, strain tfp1, stronger effect = lower value",0.978
same,normalized growth,"locus YDL192W, strain arf1, stronger effect = lower value",0.214 (active)
same,normalized growth,"locus YDR001C, strain nth1, stronger effect = lower value",0.967
same,normalized growth,"locus YDR069C, strain doa4, stronger effect = lower value",0.945
same,normalized growth,"locus YDR101C, strain arx1, stronger effect = lower value",0.759 (active)
same,normalized growth,"locus YDR137W, strain rgp1, stronger effect = lower value",0.984
same,normalized growth,"locus YDR150W, strain NUM1, stronger effect = lower value",0.987
same,normalized growth,"locus YDR159W, strain sac3, stronger effect = lower value",0.978
same,normalized growth,"locus YDR162C, strain NBP2, stronger effect = lower value",0.962
same,normalized growth,"locus YDR195W, strain ref2",0.898
same,normalized growth,"locus YDR297W, strain sur2, stronger effect = lower value",0.971
same,normalized growth,"locus YDR318W, strain mcm21, stronger effect = lower value",0.0896 (active)
same,normalized growth,"locus YDR334W, strain swr1, stronger effect = lower value",0.958
same,normalized growth,"locus YDR335W, strain msn5, stronger effect = lower value",0.972
same,normalized growth,"locus YDR388W, stronger effect = lower value",0.112 (active)
same,normalized growth,"locus YDR392W, strain spt3, stronger effect = lower value",0.989
same,normalized growth,"locus YDR502C, strain sam2, stronger effect = lower value",0.247 (active)
same,normalized growth,"locus YEL003W, strain gim4, stronger effect = lower value",0.963
same,normalized growth,"locus YEL037C, strain rad23, stronger effect = lower value",0.953
same,normalized growth,"locus YEL061C, strain CIN8 (second series), stronger effect = lower value",0.971
same,normalized growth,"locus YEL061C, strain CIN8, stronger effect = lower value",0.993
same,normalized growth,"locus YER015W, strain faa2, stronger effect = lower value",0.958
same,normalized growth,"locus YER016W, strain bim1, stronger effect = lower value",0.997
same,normalized growth,"locus YER110C, stronger effect = lower value",0.566 (active)
same,normalized growth,"locus YER111C, strain swi4, stronger effect = lower value",0.949
same,normalized growth,"locus YER155C, strain BEM2 (second series), stronger effect = lower value",0.953
same,normalized growth,"locus YER155C, strain BEM2, stronger effect = lower value",0.998
same,normalized growth,"locus YER167W, strain BCK2, stronger effect = lower value",1.02
same,normalized growth,"locus YFR010W, strain ubp6, stronger effect = lower value",0.949
same,normalized growth,"locus YGL078C, strain dbp3, stronger effect = lower value",0.406 (active)
same,normalized growth,"locus YGL086W, strain mad1, stronger effect = lower value",0.0902 (active)
same,normalized growth,"locus YGL167C, strain pmr1, stronger effect = lower value",0.971
same,normalized growth,"locus YGL173C, strain kem1, stronger effect = lower value",0.964
same,normalized growth,"locus YGL227W, strain vid30, stronger effect = lower value",0.964
same,normalized growth,"locus YGL240W, strain doc1, stronger effect = lower value",0.946
same,normalized growth,"locus YGL248W, strain PDE1, stronger effect = lower value",0.992
same,normalized growth,"locus YGL253W, strain hxk2, stronger effect = lower value",0.963
same,normalized growth,"locus YGR078C, strain PAC10, stronger effect = lower value",0.958
same,normalized growth,"locus YGR135W, strain pre9, stronger effect = lower value",0.089 (active)
same,normalized growth,"locus YGR229C, strain SMI1, stronger effect = lower value",0.981
same,normalized growth,"locus YGR252W, strain gcn5, stronger effect = lower value",0.255 (active)
same,normalized growth,"locus YHR013C, strain ard1, stronger effect = lower value",0.986
same,normalized growth,"locus YHR027C, strain rpn1, stronger effect = lower value",0.972
same,normalized growth,"locus YHR030C, strain SLT2, stronger effect = lower value",0.998 and 1.06
same,normalized growth,"locus YHR079C, strain IRE1 (second series), stronger effect = lower value",0.791 (active)
same,normalized growth,"locus YHR079C, strain IRE1, stronger effect = lower value",1.09
same,normalized growth,"locus YHR094C, strain hxt1, stronger effect = lower value",0.25 (active)
same,normalized growth,"locus YHR129C, strain ARP1, stronger effect = lower value",0.999
same,normalized growth,"locus YHR142W, strain chs7, stronger effect = lower value",0.968
same,normalized growth,"locus YHR200W, strain rpn10, stronger effect = lower value",0.26 (active)
same,normalized growth,"locus YIL066C, strain RNR3, stronger effect = lower value",1.04
same,normalized growth,"locus YIL073C, strain SPO22, stronger effect = lower value",1.06
same,normalized growth,"locus YIL125W, strain kgd1, stronger effect = lower value",0.521 (active)
same,normalized growth,"locus YIR030C, strain dcg1, stronger effect = lower value",0.629 (active)
same,normalized growth,"locus YJL092W, strain hpr5, stronger effect = lower value",0.969
same,normalized growth,"locus YJL095W, strain BCK1 (second series), stronger effect = lower value",0.966
same,normalized growth,"locus YJL095W, strain BCK1, stronger effect = lower value",0.999 and 1.02
same,normalized growth,"locus YJL115W, strain asf1, stronger effect = lower value",0.962
same,normalized growth,"locus YJL129C, strain trk1, stronger effect = lower value",0.936
same,normalized growth,"locus YJL134W, strain LCB3, stronger effect = lower value",0.991
same,normalized growth,"locus YJL154C, strain vps35, stronger effect = lower value",0.945
same,normalized growth,"locus YJL164C, strain tpk1, stronger effect = lower value",1
same,normalized growth,"locus YJL166W, strain qcr8, stronger effect = lower value",0.977
same,normalized growth,"locus YJL168C, strain set2, stronger effect = lower value",0.453 (active)
same,normalized growth,"locus YJL187C, strain SWE1 (second series), stronger effect = lower value",1
same,normalized growth,"locus YJL187C, strain SWE1, stronger effect = lower value",0.964
same,normalized growth,"locus YJR043C, strain POL32, stronger effect = lower value",1.02
same,normalized growth,"locus YJR066W, strain TOR1, stronger effect = lower value",0.989
